# Reference: the supplement of paper PMC10681739
# Molecular target: RUNX1 (UniProt Q01196)
# Assay: RUNX1 binding intensity (PBM fluorescence), RUNX1 alone (arbitrary fluorescence units); higher = stronger binding
# Details: RUNX1 concentration 2 nM; ETS1 concentration 0 nM
# Description: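 Cooperative gcPBM on 36-bp genomic probes with neighbouring ETS1 and RUNX1 sites. Recombinant human RUNX1 (2 nM) was incubated alone or with ETS1 (25 nM) and detected with anti-RUNX1 antibody plus Alexa488 secondary. Values are medians over 4 replicate spots; the RUNX1+ETS1 data were normalised to the RUNX1-only data. The probes sit in constant array flanks that are not printed.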
# 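For RUNX1 binding intensity (PBM fluorescence), RUNX1 alone in this document: Full-length recombinant human RUNX1 bound to double-stranded 36-bp genomic probes on a high-density microarray, scored as Alexa488 fluorescence per spot via anti-RUNX1 antibody, median of four replicate spots.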
# Chain of RUNX1 (Q01196 whole entry): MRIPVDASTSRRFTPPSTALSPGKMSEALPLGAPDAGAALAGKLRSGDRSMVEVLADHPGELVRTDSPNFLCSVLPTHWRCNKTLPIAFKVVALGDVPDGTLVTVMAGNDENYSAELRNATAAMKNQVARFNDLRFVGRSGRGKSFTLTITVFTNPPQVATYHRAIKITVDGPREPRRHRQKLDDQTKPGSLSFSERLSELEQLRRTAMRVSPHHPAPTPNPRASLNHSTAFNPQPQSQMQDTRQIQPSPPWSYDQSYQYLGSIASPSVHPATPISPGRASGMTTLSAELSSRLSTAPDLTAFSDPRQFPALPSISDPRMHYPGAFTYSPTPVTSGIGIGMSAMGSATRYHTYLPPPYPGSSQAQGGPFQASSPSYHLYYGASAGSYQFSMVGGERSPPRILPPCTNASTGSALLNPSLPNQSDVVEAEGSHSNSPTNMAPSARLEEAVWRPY
row,Sequence,RUNX1 binding intensity
1,AAAGCAAAGTCAAGAGGATGTGGTGACCAATTCTGC,685
2,CCTGTACGGAAGCTACTCTGGTTTCATGTGGTTTCA,904
3,GAGCGCCCACTTCCTGTTTACCACCCAGCCTCTTCG,1110
4,GAGGACGCGGAAGTCCTTCTTGCGGGGCGGAGCTAG,664
5,ACGTCTGTTTCCTGTGATTGAAACCGCAAGAAGAAG,4510
6,AGCACAAACCCAGGATGTGGTAAATGAAATGAAAAA,858
7,CGGGACACAGGAAGCCGTTGTGGGGCCCCGGGGCCA,711
8,GGACGCCGCCGGAAGCGCGACCCGCACTCCCGGTAG,794
9,TACATCTTCAGAGGAAGTGGGTTTGTGTATCTTTGA,786
10,GCAGAGAGGAGGGGATGTGGTTTCACAGCTTGCTCC,835
11,TGCGACGGAAGCAGGAACTTGCTAACCACAAAACCC,1790
12,CCTCACCCAGGAAGTGGCTGCGGCTGTCTCAGGGTT,770
13,GCTCTGCAGGATGTGGCTGTGACCGCAGTGAGGAGC,1520
14,TAAGCAGGGAATAGAGGAAGTGGTTTTGTCTCAGGC,779
15,AGACCCGGAAGAACTTGTCCCAGTGTTGACCACACC,870
16,CCGGTCCTGACCGGAAGCGGTAACCGTCACTCCTTC,703
17,TCCCTAAGTCACATCCTGTGGGCAAAGGCCCTAGCA,769
18,AATATCCTGTATGTCATGCTTAAAAAGCCACAAAAC,875
19,GCACTGTGGGAGGAAGTGGGTATGTGGTGAGCTCTT,856
20,GAGGACTTCCGGGTGGGTGTGATATCTGCGGGCCCG,760

row,Sequence,RUNX1 binding intensity
1,AACTAGAGCGTCATTTCCTGTGGGTACAAGTCCAGT,842
2,GGGTGCAGACGGGAAGTTGCGGCTGCCAGCGAAGCT,741
3,CATGGTGGTGACGCAGGATGTGGTGGTGGTGTAGAA,707
4,AACCCCAAAACGGAAACACCGGAGCCACAAGCTGAG,900
5,CGACAGAGGACACTTCCTTTTGCGGGTGGCGGCGAA,697
6,CCACGGCTGGCTTCCTGTGTGGTTGGCACGCCTTAC,772
7,AGGCAAACAGGATGTTCCTCTCCCACATGCAGACTT,806
8,CCATCTTCATACAGGATGCTGTGGTATGTAAAACAA,787
9,GAGACTTTCGCTTCCGGCTGCCGCAGGCGCTTCGCT,710
10,ACGTTTCGGGGTTTCCGGGCCAGCGGTTTCGGGCGC,937
11,GCCATCCAGGAAGTACAGACTCCCTGACCGCACTGA,1140
12,TGTCCACCTCTACGGAAGTGCGCCGCAGTCCGCCAG,792
13,CTCACCCCTGGAGGATGTGGGTTTCCAGGCTGACAG,849
14,CAGGGCACCTCCTACTTCCCCCCGCAGATAACTACC,999
15,CTCTGCCCGCTTCCGCTGGCGGTACCTCAGAGCCGC,904
16,CCTGTCCGGAAGTCCTGAGAGGGAATCGCCCGCAAA,963
17,TTAGGCAGAGCTCATTTCCGCCCACATCAAAAGTAA,867
18,CCCCACCCAGACAGGAAACTGTGGCTTCTATCAGAT,820
19,ACTTGACTTCCTGTGGGGTGTGTGGTGTCTGCACTT,798
20,GATACCCAGCCAGCGGAAGTGCGGTTAACTGCCCGA,4990

# Molecular target: T1, ETS1 (UniProt P14921)
# T1 sequence: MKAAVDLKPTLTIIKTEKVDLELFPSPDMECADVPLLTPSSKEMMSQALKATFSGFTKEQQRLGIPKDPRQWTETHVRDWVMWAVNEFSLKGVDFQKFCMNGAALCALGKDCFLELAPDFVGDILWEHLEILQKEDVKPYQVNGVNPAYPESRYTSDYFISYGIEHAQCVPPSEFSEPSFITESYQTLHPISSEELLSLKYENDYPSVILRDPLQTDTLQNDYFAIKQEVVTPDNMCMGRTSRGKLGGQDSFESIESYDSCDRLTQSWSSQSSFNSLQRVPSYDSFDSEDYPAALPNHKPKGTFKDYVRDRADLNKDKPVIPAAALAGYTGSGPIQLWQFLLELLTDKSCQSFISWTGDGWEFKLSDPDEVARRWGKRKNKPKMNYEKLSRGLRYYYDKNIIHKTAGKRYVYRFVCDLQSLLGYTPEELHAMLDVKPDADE
# Assay: ETS1 binding intensity (PBM fluorescence) in presence of RUNX1, normalised to ETS1-only experiment (arbitrary fluorescence units); higher = stronger binding
# Details: ETS1 concentration 1 nM; RUNX1 concentration 25 nM
row,Sequence,ETS1 binding intensity
1,AAAGCAAAGTCAAGAGGATGTGGTGACCAATTCTGC,2860
2,CCTGTACGGAAGCTACTCTGGTTTCATGTGGTTTCA,654
3,GAGCGCCCACTTCCTGTTTACCACCCAGCCTCTTCG,5330
4,GAGGACGCGGAAGTCCTTCTTGCGGGGCGGAGCTAG,840
5,ACGTCTGTTTCCTGTGATTGAAACCGCAAGAAGAAG,2250
6,AGCACAAACCCAGGATGTGGTAAATGAAATGAAAAA,5210
7,CGGGACACAGGAAGCCGTTGTGGGGCCCCGGGGCCA,1970
8,GGACGCCGCCGGAAGCGCGACCCGCACTCCCGGTAG,3500
9,TACATCTTCAGAGGAAGTGGGTTTGTGTATCTTTGA,3750
10,GCAGAGAGGAGGGGATGTGGTTTCACAGCTTGCTCC,1720
11,TGCGACGGAAGCAGGAACTTGCTAACCACAAAACCC,13200
12,CCTCACCCAGGAAGTGGCTGCGGCTGTCTCAGGGTT,3340
13,GCTCTGCAGGATGTGGCTGTGACCGCAGTGAGGAGC,11800
14,TAAGCAGGGAATAGAGGAAGTGGTTTTGTCTCAGGC,7880
15,AGACCCGGAAGAACTTGTCCCAGTGTTGACCACACC,1100
16,CCGGTCCTGACCGGAAGCGGTAACCGTCACTCCTTC,29000
17,TCCCTAAGTCACATCCTGTGGGCAAAGGCCCTAGCA,935
18,AATATCCTGTATGTCATGCTTAAAAAGCCACAAAAC,1070
19,GCACTGTGGGAGGAAGTGGGTATGTGGTGAGCTCTT,4990
20,GAGGACTTCCGGGTGGGTGTGATATCTGCGGGCCCG,677

row,Sequence,ETS1 binding intensity
1,AACTAGAGCGTCATTTCCTGTGGGTACAAGTCCAGT,2400
2,GGGTGCAGACGGGAAGTTGCGGCTGCCAGCGAAGCT,2530
3,CATGGTGGTGACGCAGGATGTGGTGGTGGTGTAGAA,5340
4,AACCCCAAAACGGAAACACCGGAGCCACAAGCTGAG,961
5,CGACAGAGGACACTTCCTTTTGCGGGTGGCGGCGAA,1170
6,CCACGGCTGGCTTCCTGTGTGGTTGGCACGCCTTAC,1210
7,AGGCAAACAGGATGTTCCTCTCCCACATGCAGACTT,3770
8,CCATCTTCATACAGGATGCTGTGGTATGTAAAACAA,3590
9,GAGACTTTCGCTTCCGGCTGCCGCAGGCGCTTCGCT,1700
10,ACGTTTCGGGGTTTCCGGGCCAGCGGTTTCGGGCGC,1140
11,GCCATCCAGGAAGTACAGACTCCCTGACCGCACTGA,5400
12,TGTCCACCTCTACGGAAGTGCGCCGCAGTCCGCCAG,2370
13,CTCACCCCTGGAGGATGTGGGTTTCCAGGCTGACAG,2130
14,CAGGGCACCTCCTACTTCCCCCCGCAGATAACTACC,1010
15,CTCTGCCCGCTTCCGCTGGCGGTACCTCAGAGCCGC,920
16,CCTGTCCGGAAGTCCTGAGAGGGAATCGCCCGCAAA,5360
17,TTAGGCAGAGCTCATTTCCGCCCACATCAAAAGTAA,1990
18,CCCCACCCAGACAGGAAACTGTGGCTTCTATCAGAT,4660
19,ACTTGACTTCCTGTGGGGTGTGTGGTGTCTGCACTT,901
20,GATACCCAGCCAGCGGAAGTGCGGTTAACTGCCCGA,18400
